Measurements published in PubChem BioAssay (Tox21).
“And” between values parts separate entries of the source, which are not always exact repeats. Equal entries are not always repeated. Results filed as inconclusive are left out. Entries that show only a call come without a potency. More than one record can exist for a structure, and the calls need not agree. The source made the active and inactive calls. The call rests on the fitted dose curve; in most records, active means well fitted curve in the direction sought with a large enough effect in the repeat runs; inconclusive means weak or mixed curves; inactive means no such curve, though single readings can be large; an effect the other way counts as inactive or inconclusive.

Test: A CellTox Green Cytotoxicity Assay to monitor cytotoxicity in HEK293 cells - 16 hour (AID 1224888); further: nearly all actives have a fitted effect of over 35% in size
Conditions: CellTox Green fluorescence; series mostly up to 76.8 µM; activity change: at the top concentration
In short: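 HEK293 cells premixed with CellTox Green dye were seeded at 600 cells/well and left 5 h at 37 C/5% CO2 before pin transfer of 23 nL compound in DMSO. Fluorescence from dye bound to dead-cell DNA was read during 40 h treatment.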

Row | Compound | Potency | activity change
1 | O=C(c1cc(O)c(O)c(O)c1)c1ccc(O)c(O)c1O | inactive | –
2 | O=C(Oc1ccccc1)c1ccc(O)cc1 | inactive | –
3 | CCc1ccccc1O | inactive | –
4 | Cc1cc(O)cc(C)c1Cl | inactive | –
5 | CCOC(=O)/C=C\C(=O)OCC | inactive | –
6 | CC1=C(CC(=O)O)c2cc(F)ccc2/C1=C\c1ccc(S(C)=O)cc1 (centres undefined) | inactive | –
7 | Nc1cc(-c2ccncc2)c[nH]c1=O | inactive | –
8 | CCCCCCCCCCC=CC1CC(=O)OC1=O (centres undefined) | inactive | –
9 | C=CC(=O)OCCCCCCCC(C)C | inactive | –
10 | CCCCOCCOCCOC(=O)CCCCC(=O)OCCOCCOCCCC | inactive | –
11 | O=C(O)c1ccc([N+](=O)[O-])cc1 | inactive | –
12 | CC1(C)CC(N=C=O)CC(C)(CN=C=O)C1 (centres undefined) | inactive | –
13 | NC(=O)/N=N/C(N)=O | inactive | –
14 | CNC[C@H](O)[C@@H](O)[C@H](O)[C@H](O)CO | inactive | –
15 | CC(=O)Nc1ccc(C(=O)O)cc1 | – | 1.35% [at 35.3 µM, stronger effect = higher value] (inactive)
16 | O=C1O[C@H](CO)[C@@H](O)[C@H](O)[C@H]1O | inactive | –
17 | C=C(C)C(=O)OCCCCCC | inactive | –

Test: qHTS RealTime-Glo MT Cell Viability Assay in HepG2 cells - 0 hour (AID 1224889); further: nearly all actives have a fitted effect of over 50% in size
Conditions: RealTime-Glo luminescence; series mostly up to 76.8 µM; activity change, negative = cytotoxicity: at the top concentration
In short: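 Real-time, nonlytic viability: 600 HepG2 cells/well mixed with NanoLuc enzyme plus prosubstrate; 5 h settle, compound (DMSO) added by pintool; luminescence monitored over 40 h at 37 C.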

Row | Compound | Potency | activity change, negative = cytotoxicity
18 | COC(=O)c1ccccc1O | inactive | –
19 | Oc1ccc2ccccc2c1N=Nc1ccccc1 | inactive | –
20 | C[C@@H](O)[C@H]1C(=O)N2C(C(=O)O)=C(S[C@@H]3CN[C@H](C(=O)N(C)C)C3)[C@H](C)[C@H]12 | inactive | –
21 | CCc1ccc(O)cc1 | inactive | –
22 | COC(=O)c1ccc(C(=O)OC)cc1 | inactive | –
23 | CN(C)c1cccc(O)c1 | inactive | –
24 | COCC(=O)O | inactive | –
25 | CC1=CC[C@H]2C[C@@H]1C2(C)C | inactive | –
26 | CC(C)(C)C1CCC(O)CC1 (centres undefined) | inactive | –
27 | O=S(=O)(O)c1cc(S(=O)(=O)O)c2c(N=Nc3ccccc3)c(O)ccc2c1 | inactive | –
28 | S=c1nc[nH]c2nc[nH]c12 | inactive | –
29 | O=C(Cl)c1c(Cl)c(Cl)c(C(=O)Cl)c(Cl)c1Cl | inactive | –
30 | Nc1nc2ncc(CNc3ccc(C(=O)N[C@@H](CCC(=O)O)C(=O)O)cc3)nc2c(=O)[nH]1 | inactive | –
31 | CC1Cc2ccccc2N1NC(=O)c1ccc(Cl)c(S(N)(=O)=O)c1 (centres undefined) | inactive | –
32 | C=C(C)C(=O)OCC(CC)(COC(=O)C(=C)C)COC(=O)C(=C)C | inactive | –
33 | CCCCCCCCCCCCOCC1CO1 (centres undefined) | inactive | –
34 | O=C(c1cc(O)c(O)c(O)c1)c1ccc(O)c(O)c1O | inactive | –
35 | Cc1cc(O)cc(C)c1Cl | inactive | –
36 | CC1=C(CC(=O)O)c2cc(F)ccc2/C1=C\c1ccc(S(C)=O)cc1 (centres undefined) | inactive | –
37 | Nc1cc(-c2ccncc2)c[nH]c1=O | – | -0.998% [at 35.3 µM] (inactive)
38 | CCCCCCCCCCC=CC1CC(=O)OC1=O (centres undefined) | inactive | –
39 | CC1(C)CC(N=C=O)CC(C)(CN=C=O)C1 (centres undefined) | inactive | –
40 | CNC[C@H](O)[C@@H](O)[C@H](O)[C@H](O)CO | inactive | –

Test: A CellTox Green Cytotoxicity Assay to monitor cytotoxicity in HepG2 cells - 8 hour (AID 1224890); further: nearly all actives have a fitted effect of over 45% in size; further: potency means the concentration at half of the fitted maximal effect
Conditions: CellTox Green fluorescence; series mostly up to 76.8 µM; cytotoxicity increase: at the top concentration
In short: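 HepG2 cells were seeded together with the CellTox Green dye at 600 cells/well, left 5 h at 37 C/5% CO2, then given compounds in DMSO. Fluorescence from dye bound to dead-cell DNA was read repeatedly over 40 h of treatment at 37 C.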

Row | Compound | Potency | cytotoxicity increase
41 | CC1=C(/C=C/C(C)=C/C=C/C(C)=C/CO)C(C)(C)CCC1 | inactive | –
42 | COC(=O)c1ccccc1O | – | 1.18% (inactive)
43 | Oc1ccc2ccccc2c1N=Nc1ccccc1 | inactive | –
44 | C[C@@H](O)[C@H]1C(=O)N2C(C(=O)O)=C(S[C@@H]3CN[C@H](C(=O)N(C)C)C3)[C@H](C)[C@H]12 | inactive | –
45 | C=C1CC[C@H](O)CC1=C/C=C1\CCC[C@]2(C)[C@@H]([C@H](C)/C=C/[C@H](C)C(C)C)CC[C@@H]12 | inactive | –
46 | CCc1ccc(O)cc1 | inactive | –
47 | COC(=O)c1ccc(C(=O)OC)cc1 | inactive | –
48 | OCC#CCO | inactive | –
49 | CN(C)c1cccc(O)c1 | inactive and 54.9 µM (active) | –
50 | COCC(=O)O | inactive | –
51 | CC1=CC[C@H]2C[C@@H]1C2(C)C | inactive | –
52 | CC(C)(C)C1CCC(O)CC1 (centres undefined) | inactive | –
53 | O=S(=O)(O)c1cc(S(=O)(=O)O)c2c(N=Nc3ccccc3)c(O)ccc2c1 | inactive | –
54 | CC#C[C@]1(O)CC[C@H]2[C@@H]3CCC4=CC(=O)CCC4=C3[C@@H](c3ccc(N(C)C)cc3)C[C@@]21C | inactive | –
55 | S=c1nc[nH]c2nc[nH]c12 | inactive | –
56 | O=C(Cl)c1c(Cl)c(Cl)c(C(=O)Cl)c(Cl)c1Cl | inactive | –
57 | Nc1nc2ncc(CNc3ccc(C(=O)N[C@@H](CCC(=O)O)C(=O)O)cc3)nc2c(=O)[nH]1 | inactive | –
58 | CC1Cc2ccccc2N1NC(=O)c1ccc(Cl)c(S(N)(=O)=O)c1 (centres undefined) | inactive | –
59 | C=C(C)C(=O)OCC(CC)(COC(=O)C(=C)C)COC(=O)C(=C)C | inactive and 42.9 µM (active) | –
60 | CCCCCCCCCCCCOCC1CO1 (centres undefined) | inactive | –

Row | Compound | Potency | cytotoxicity increase
61 | CC(C)n1c(/C=C/[C@@H](O)C[C@@H](O)CC(=O)O)c(-c2ccc(F)cc2)c2ccccc21 | inactive | –
62 | NC(=O)NNc1ccccc1 | inactive | –
63 | O=C(c1cc(O)c(O)c(O)c1)c1ccc(O)c(O)c1O | inactive | –
64 | O=C(Oc1ccccc1)c1ccc(O)cc1 | – | 0.478% (inactive)
65 | CCc1ccccc1O | inactive | –
66 | Cc1cc(O)cc(C)c1Cl | inactive | –
67 | CCOC(=O)/C=C\C(=O)OCC | inactive | –
68 | CC1=C(CC(=O)O)c2cc(F)ccc2/C1=C\c1ccc(S(C)=O)cc1 (centres undefined) | inactive | –
69 | Nc1cc(-c2ccncc2)c[nH]c1=O | inactive | –
70 | CCCCCCCCCCC=CC1CC(=O)OC1=O (centres undefined) | inactive | –
71 | C=CC(=O)OCCCCCCCC(C)C | inactive | –
72 | CCCCOCCOCCOC(=O)CCCCC(=O)OCCOCCOCCCC | inactive | –
73 | O=C(O)c1ccc([N+](=O)[O-])cc1 | inactive | –
74 | CC1(C)CC(N=C=O)CC(C)(CN=C=O)C1 (centres undefined) | inactive | –
75 | NC(=O)/N=N/C(N)=O | inactive | –
76 | CNC[C@H](O)[C@@H](O)[C@H](O)[C@H](O)CO | inactive | –
77 | CC(=O)Nc1ccc(C(=O)O)cc1 | inactive | –
78 | O=C1O[C@H](CO)[C@@H](O)[C@H](O)[C@H]1O | inactive | –
79 | C=C(C)C(=O)OCCCCCC | inactive | –
